# According to the supplement of paper PMC4466140:
# B1: unnamed (peptide)
# chain: LKQRFFLMFPKSIIW
# Target: ScBbc1
# Experiment: SPOT peptide array binding signal intensity (averaged, normalized) (arbitrary units (background-subtracted, floor 0; scale differs between SH3 domains)); higher = stronger binding of the SH3 domain to the peptide
# Procedure, shortened: (§1)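 Detection of bound protein relied on anti-GST antibody, an HRP anti-mouse secondary and luminol, with imaging and quantification in Genespotter. The bound protein was GST-fused SH3 domains from four yeast species, incubated at 10 μg/ml overnight at 4°C in TBS-based blocking buffer on cellulose membranes carrying synthetic 15-mer peptides with cysteines replaced by serines. Binding signal is normalized, background-subtracted spot intensity averaged over replicates, in arbitrary units that differ between domains.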
row,Binder,SPOT peptide array binding signal intensity
1,B1,4.5

# Target: ScBem1-D1
# Experiment: as above
# Procedure, shortened: as §1
row,Binder,SPOT peptide array binding signal intensity
1,B1,69

# Target: ScBzz1-D1
# Experiment: as above
# Procedure, shortened: as §1
row,Binder,SPOT peptide array binding signal intensity
1,B1,42

# Target: ScBzz1-D2
# Experiment: as above
# Procedure, shortened: as §1
row,Binder,SPOT peptide array binding signal intensity
1,B1,150

# Target: ScCyk3
# Experiment: as above
# Procedure, shortened: as §1
row,Binder,SPOT peptide array binding signal intensity
1,B1,124

# Target: ScFus1
# Experiment: as above
# Procedure, shortened: as §1
row,Binder,SPOT peptide array binding signal intensity
1,B1,819

# Target: ScHof1
# Experiment: as above
# Procedure, shortened: as §1
row,Binder,SPOT peptide array binding signal intensity
1,B1,1.5

# Target: ScHse1
# Experiment: as above
# Procedure, shortened: as §1
row,Binder,SPOT peptide array binding signal intensity
1,B1,1580

# Target: ScLsb1
# Experiment: as above
# Procedure, shortened: as §1
row,Binder,SPOT peptide array binding signal intensity
1,B1,1

# Target: ScLsb2
# Experiment: as above
# Procedure, shortened: as §1
row,Binder,SPOT peptide array binding signal intensity
1,B1,≤ 0

# Target: ScLsb3
# Experiment: as above
# Procedure, shortened: as §1
row,Binder,SPOT peptide array binding signal intensity
1,B1,33

# Target: ScLsb4
# Experiment: as above
# Procedure, shortened: as §1
row,Binder,SPOT peptide array binding signal intensity
1,B1,14.5

# Target: ScMyo3
# Experiment: as above
# Procedure, shortened: as §1
row,Binder,SPOT peptide array binding signal intensity
1,B1,≤ 0

# Target: ScMyo5
# Experiment: as above
# Procedure, shortened: as §1
row,Binder,SPOT peptide array binding signal intensity
1,B1,4

# Target: ScNbp2
# Experiment: as above
# Procedure, shortened: as §1
row,Binder,SPOT peptide array binding signal intensity
1,B1,252

# Target: ScPex13
# Experiment: as above
# Procedure, shortened: as §1
row,Binder,SPOT peptide array binding signal intensity
1,B1,15.5

# Target: ScRvs167
# Experiment: as above
# Procedure, shortened: as §1
row,Binder,SPOT peptide array binding signal intensity
1,B1,14.5

# Target: ScSho1
# Experiment: as above
# Procedure, shortened: as §1
row,Binder,SPOT peptide array binding signal intensity
1,B1,1060

# Target: ScSla1-D1-D2
# Experiment: as above
# Procedure, shortened: as §1
row,Binder,SPOT peptide array binding signal intensity
1,B1,91.5

# Target: ScSla1-D3
# Experiment: as above
# Procedure, shortened: as §1
row,Binder,SPOT peptide array binding signal intensity
1,B1,132

# Target: SpAbp1-D1
# Experiment: as above
# Procedure, shortened: as §1
row,Binder,SPOT peptide array binding signal intensity
1,B1,69

# Target: SpBbc1
# Experiment: as above
# Procedure, shortened: as §1
row,Binder,SPOT peptide array binding signal intensity
1,B1,≤ 0

# Target: SpBzz1-D1
# Experiment: as above
# Procedure, shortened: as §1
row,Binder,SPOT peptide array binding signal intensity
1,B1,103

# Target: SpBzz1-D2
# Experiment: as above
# Procedure, shortened: as §1
row,Binder,SPOT peptide array binding signal intensity
1,B1,0.5

# Target: SpCyk3
# Experiment: as above
# Procedure, shortened: as §1
row,Binder,SPOT peptide array binding signal intensity
1,B1,9

# Target: SpHof1
# Experiment: as above
# Procedure, shortened: as §1
row,Binder,SPOT peptide array binding signal intensity
1,B1,236

# Target: SpHof1-2
# Experiment: as above
# Procedure, shortened: as §1
row,Binder,SPOT peptide array binding signal intensity
1,B1,36.5

# Target: SpHof1-3
# Experiment: as above
# Procedure, shortened: as §1
row,Binder,SPOT peptide array binding signal intensity
1,B1,748

# Target: SpHse1
# Experiment: as above
# Procedure, shortened: as §1
row,Binder,SPOT peptide array binding signal intensity
1,B1,972

# Target: SpLsb1
# Experiment: as above
# Procedure, shortened: as §1
row,Binder,SPOT peptide array binding signal intensity
1,B1,≤ 0

# Target: SpLsb4
# Experiment: as above
# Procedure, shortened: as §1
row,Binder,SPOT peptide array binding signal intensity
1,B1,38.5

# Target: SpMyo1
# Experiment: as above
# Procedure, shortened: as §1
row,Binder,SPOT peptide array binding signal intensity
1,B1,3.5

# Target: SpNbp2
# Experiment: as above
# Procedure, shortened: as §1
row,Binder,SPOT peptide array binding signal intensity
1,B1,515

# Target: SpPex13
# Experiment: as above
# Procedure, shortened: as §1
row,Binder,SPOT peptide array binding signal intensity
1,B1,86

# Target: SpRvs167
# Experiment: as above
# Procedure, shortened: as §1
row,Binder,SPOT peptide array binding signal intensity
1,B1,14.3

# Target: SpSla1-D1-D2
# Experiment: as above
# Procedure, shortened: as §1
row,Binder,SPOT peptide array binding signal intensity
1,B1,≤ 0

# Target: SpSla1-D3
# Experiment: as above
# Procedure, shortened: as §1
row,Binder,SPOT peptide array binding signal intensity
1,B1,39
